Bioassay records: PubChem BioAssay, several laboratories
Shown are actives, neighbours in structure and some others; about 1.5% of the full set was active somewhere.
PriA SSB inh: inhibitors of Klebsiella pneumoniae PriA binding to SSB C-terminal tail; AlphaScreen SSBct-PriA binding, biotinylated peptide; inhibition, % at 33 µM; 430,000 compounds, 0.6% hits; in the data active = inhibition mostly above about 37%, no sharp cut-off; inactive = mostly below about 20%;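 note: plate controls were negative control peptide for no effect and reference peptide for full effect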
Sa RN4220 lethal: S. aureus RN4220 growth inhibition. 330,000 compounds, 0.33% hits. AID 1259311. inhibition, % (test concentration not listed). OD600, 16 h; in the data active = inhibition above about 85%;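 note: plate controls were untreated cells for no effect and reference antibiotic for full effect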
CCHF vOTU inh: blocks the CCHF virus ovarian tumor domain protease; 370,000 compounds, 0.55% hits; CCHFV vOTU protease, Pep-AMC fluorescence; AID 651958; inhibition, % at 11.5 µM; in the data active = inhibition above about 30%; note: 0% = vehicle wells with enzyme and 100% = no enzyme wells
Sa ugtP lethal: compounds lethal to S. aureus RN4220 ugtP deletion mutant | OD600 growth, 16 h | growth inhibition, % (no concentration beside the values) | 330,000 compounds, 0.54% hits; in the data active = growth inhibition above about 68%;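 note: plate controls were untreated wells for no effect and antibiotic for full effect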
VHR inh abs: DUSP3 (human) phosphatase inhibition. P51452. recombinant VHR phosphatase, pNPP absorbance. inhibition, % at 13.3 µM. 290,000 compounds, 0.52% hits. AID 1654; in the data active = inhibition above about 50%
Target sequence (P51452 whole entry, looked up): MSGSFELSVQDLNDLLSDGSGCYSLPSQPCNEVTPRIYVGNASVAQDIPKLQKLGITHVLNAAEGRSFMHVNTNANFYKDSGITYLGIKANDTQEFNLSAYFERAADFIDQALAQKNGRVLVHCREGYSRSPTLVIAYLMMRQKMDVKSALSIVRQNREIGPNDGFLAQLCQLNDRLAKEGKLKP
* marks the source's active call; other numbers are inactive results; · = no result given; + = active, no number.

SMILES	PriA SSB inh	Sa RN4220 lethal	CCHF vOTU inh	Sa ugtP lethal	VHR inh abs
O=C(CSc1ccc(NC(=O)c2cccs2)nn1)Nc1cccc(Cl)c1Cl	-9	·	·	·	·
O=C(Nc1nc(-c2ccccn2)cs1)C1COc2ccccc2O1 (stereo not given)	71*	19	5	16	-3
CCCCN1C(=O)C(CC(=O)NCCCCc2ccccc2)CC(C(=O)N2CCOCC2)=C1C (stereo not given)	·	·	-4	·	·
COC(=O)c1sc(-c2ccccc2)cc1NC(=O)c1cc(-c2cccs2)nc2ccccc12	-26	·	·	·	·
CCc1[nH]nc(C(=O)N2CCCC(C(=O)c3cccc(OC(C)C)c3)C2)c1C (stereo not given)	-14	-1	10	-5	56*
Cc1cc(OC2CCN(C(=O)C3(c4ccccc4)CCOCC3)CC2)cc(=O)o1	23*	·	·	·	·
NC(C(=O)O)c1cccc(Cl)c1 (stereo not given)	11	·	·	·	·
COCCNC(=S)NCCc1cc2cc(C)c(C)cc2[nH]c1=O	10	·	·	·	·
COc1cc(/C=C2/SC(=S)N(CC(=O)O)C2=O)ccc1OC(=O)c1cccs1	-1	7	20	2	28
Cc1ccc(C(=O)CSc2nnc(-c3ccc4[nH]c(C)c(C)c4c3)o2)cc1C	-16	18	-14	98*	14
O=C(CCc1ccccc1)Nc1ncn[nH]1	-4	5	-3	10	53*
CC1CN(C(=O)c2cc3cc(F)ccc3[nH]2)CC(C)O1 (stereo not given)	-10	0	8	-2	53*
NC(=S)N/N=C\c1ccccc1OC(=O)c1cc([N+](=O)[O-])cc([N+](=O)[O-])c1	6	·	·	·	·
COc1cc(C)c(C)cc1S(=O)(=O)NCC(=O)N1CCOC(c2ccccc2)C1 (stereo not given)	1	·	·	·	·
O=C(Nc1cccc(Cl)c1N1CCCC1)c1cc2ccccc2o1	-16	-12	8	89*	-4
CCCCn1c(N)c(-c2nc3ccccc3o2)c2c([N+](=O)[O-])nn(C)c(=O)c21	-2	4	-7	-3	55*
S=c1[nH]nc(-c2ccc3ccccc3n2)n1-c1ccccc1	-2	7	12	3	18
CCCCOCCCNC(=O)C[C@H]1C[C@@]2(C(=O)OC)C(=C[C@H](COCc3ccccc3)O[C@@H]2C)N(Cc2ccc3c(c2)OCO3)C1=O	·	·	14	·	·
COc1ccc(S(=O)(=O)Nc2ccc3c(c2)CCC(=O)N3CCC(C)C)c(C)c1	10	·	·	·	·
CCOc1ccccc1C(=O)NCC1CCN(c2cnccn2)CC1	2	·	·	·	·
COc1ccc(OC(=O)C(C)N2C(=O)c3ccccc3C2=O)cc1 (stereo not given)	-10	7	-3	9	2
COc1ccc(C(=O)NNC2=C(C(=O)C(F)(F)F)CCC2)cc1	-7	1	7	97*	-15
Cc1ccc(S(=O)(=O)c2c(NS(=O)(=O)c3ccccc3)n(CCc3ccccc3)c3nc4ccccc4nc23)cc1	67*	·	·	·	·
O=C(Cc1cc(=O)[nH]c(SCc2cccc(Cl)c2)n1)NCc1ccc(F)cc1	7	·	·	·	·
O=C(Nc1ccc(F)c(Cl)c1)Nc1c[nH]c2ccccc12	54*	·	·	·	·
SMILES	PriA SSB inh	Sa RN4220 lethal	CCHF vOTU inh	Sa ugtP lethal	VHR inh abs
Cc1cccc(/C=N\NC(=O)c2ccc(Cl)cc2)c1O	·	·	28	·	16
CC(C)c1ccc(-c2nnn(Cc3nc4ccccc4s3)n2)cc1	-22	1	8	85*	6
COC(=O)c1nnn(CC(=O)NC(=O)Nc2cccc(Cl)c2C)c1C(=O)OC	1	·	12	·	51*
CC(C)(C)NN=C1CC(c2ccccc2)Oc2ccccc21 (stereo not given)	-3	-8	·	94*	·
O=C1C=C(NCCc2cc(Br)c(O)c(Br)c2)C(=O)c2ncccc21	61	·	108*	·	·
Nc1ccccc1Nc1c(F)c(F)nc(F)c1Cl	39*	5	5	16	-26
CN1CCc2cc(C(CNC(=O)C(=O)NCc3ccc(F)cc3)N(C)C)ccc21 (stereo not given)	17	·	·	·	·
COc1ccc(Cl)cc1CN1CCN(c2nc(C)cc(C)c2C#N)CC1	-18	99*	3	100*	2
C=CCC(CC(=O)N(CCO)Cc1ccccc1)C(=O)NC(COC(=O)C(CC=C)CC(=O)OC(C)(C)C)c1ccccc1 (stereo not given)	·	4	·	4	·
CC(=O)c1ccc(N2CCN(C(=O)c3cc(-c4ccc5c(c4)OCO5)nc4ccccc34)CC2)cc1	-1	-10	3	101*	-2
COc1ccc(N2C(=O)C3CC=C(Cl)CC3C2=O)cc1 (stereo not given)	-5	8	2	13	23
COCCN1CCCc2ccc(NS(=O)(=O)c3ccc(OC)cc3)cc21	26	·	·	·	·
CC(C)c1ccc(NC2CCCN(C(=O)CN3C(=O)CSC3=O)C2)cc1 (stereo not given)	4	3	7	6	-37
O=C(Nc1ccc(F)c(Cl)c1)Nc1csc2ccccc12	0	100*	12	100*	18
CCCCCCSCc1ccc(O)c2ncccc12	83*	·	·	·	·
